From publication PMC7862700, “An all-to-all approach to the identification of sequence-specific readers for epigenetic DNA modifications on cytosine”

Tests used:
Experiment in all cases: DAPPL (digital affinity profiling via proximity ligation, sequencing); 10 mM Tris-HCl pH 7.5, 50 mM NaCl, 1 mM DTT, 4% glycerol, room temperature, 30 min; GST-TFs on glutathione beads, 16-mer random dsDNA library, 0.1% formaldehyde crosslink after washing; high values mean tight binding
FEV = target: T1, FEV (Homo sapiens, UniProt Q99581 1-238); conditions: protein: recombinant; tags: N-terminal GST; dsDNA, one strand shown
T1 sequence: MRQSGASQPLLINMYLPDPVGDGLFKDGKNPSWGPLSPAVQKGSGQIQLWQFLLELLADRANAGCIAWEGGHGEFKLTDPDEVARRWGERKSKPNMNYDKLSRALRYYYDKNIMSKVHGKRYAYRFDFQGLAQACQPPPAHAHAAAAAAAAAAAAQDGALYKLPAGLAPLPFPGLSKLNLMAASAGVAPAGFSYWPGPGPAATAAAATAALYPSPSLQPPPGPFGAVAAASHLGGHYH
Summary of the method: (§1)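 Each value of binding signal is a hexamer's read frequency for a factor divided by the same hexamer's frequency in the tag-only sample. Barcoded, bead-captured GST fusions of human transcription factors made in yeast were pooled with that sample and incubated with 200 nmole of a random double-stranded 16-mer DNA library in Tris/NaCl/DTT/glycerol buffer at room temperature for 30 min. Washing, 0.1% formaldehyde crosslinking, proximity ligation, PCR and Illumina NextSeq500 sequencing followed.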

ETV5 = ETV5 (Homo sapiens, UniProt P41161 1-510); conditions: protein: recombinant; tags: N-terminal GST; dsDNA, one strand shown
Sequence of ETV5 (P41161 whole entry): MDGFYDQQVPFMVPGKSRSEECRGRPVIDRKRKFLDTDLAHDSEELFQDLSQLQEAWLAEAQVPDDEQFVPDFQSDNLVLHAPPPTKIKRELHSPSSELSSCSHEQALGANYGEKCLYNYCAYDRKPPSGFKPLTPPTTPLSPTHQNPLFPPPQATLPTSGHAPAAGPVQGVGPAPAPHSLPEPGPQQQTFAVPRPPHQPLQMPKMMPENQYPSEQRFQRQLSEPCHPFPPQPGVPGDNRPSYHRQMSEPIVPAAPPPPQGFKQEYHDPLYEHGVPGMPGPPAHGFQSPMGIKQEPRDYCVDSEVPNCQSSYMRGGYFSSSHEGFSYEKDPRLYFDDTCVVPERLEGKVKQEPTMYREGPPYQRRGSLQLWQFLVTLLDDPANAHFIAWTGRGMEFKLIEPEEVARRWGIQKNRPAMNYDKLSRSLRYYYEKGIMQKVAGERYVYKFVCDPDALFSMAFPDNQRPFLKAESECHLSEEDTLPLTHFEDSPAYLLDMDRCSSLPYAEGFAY
Summary of the method: as §1

HSF1 = HSF1 (Homo sapiens, UniProt Q00613 1-529); conditions: protein: recombinant; tags: N-terminal GST; chain copies: 3; dsDNA, one strand shown
Sequence of HSF1 (Q00613 whole entry): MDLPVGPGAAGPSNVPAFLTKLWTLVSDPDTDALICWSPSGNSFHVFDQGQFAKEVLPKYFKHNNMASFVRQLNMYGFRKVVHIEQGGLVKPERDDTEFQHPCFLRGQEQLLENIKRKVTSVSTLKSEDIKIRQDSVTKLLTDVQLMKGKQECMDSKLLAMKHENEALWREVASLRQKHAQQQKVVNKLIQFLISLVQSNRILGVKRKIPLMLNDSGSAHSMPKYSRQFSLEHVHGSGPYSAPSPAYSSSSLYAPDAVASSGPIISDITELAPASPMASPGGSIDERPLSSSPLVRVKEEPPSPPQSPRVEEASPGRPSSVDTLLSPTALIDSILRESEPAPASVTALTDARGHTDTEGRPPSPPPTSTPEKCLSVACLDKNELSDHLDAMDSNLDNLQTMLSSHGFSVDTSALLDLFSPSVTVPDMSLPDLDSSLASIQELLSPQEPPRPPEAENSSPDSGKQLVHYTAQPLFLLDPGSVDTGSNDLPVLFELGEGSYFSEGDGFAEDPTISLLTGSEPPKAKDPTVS
Summary of the method: as §1

SPIC = target: T2, SPIC (Homo sapiens, UniProt Q8N5J4 1-248); conditions: protein: recombinant; tags: N-terminal GST; dsDNA, one strand shown
T2 sequence: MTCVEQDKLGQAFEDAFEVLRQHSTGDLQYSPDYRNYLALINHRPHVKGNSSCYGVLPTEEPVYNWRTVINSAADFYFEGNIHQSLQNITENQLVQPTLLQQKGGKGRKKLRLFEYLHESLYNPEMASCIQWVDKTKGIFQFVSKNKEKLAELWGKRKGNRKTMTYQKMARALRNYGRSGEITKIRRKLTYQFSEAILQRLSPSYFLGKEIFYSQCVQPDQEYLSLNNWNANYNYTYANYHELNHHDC
Summary of the method: as §1

ELF4 = ELF4 (Homo sapiens, UniProt Q99607 1-663); conditions: protein: recombinant; tags: N-terminal GST; dsDNA, one strand shown
Sequence of ELF4 (Q99607 whole entry): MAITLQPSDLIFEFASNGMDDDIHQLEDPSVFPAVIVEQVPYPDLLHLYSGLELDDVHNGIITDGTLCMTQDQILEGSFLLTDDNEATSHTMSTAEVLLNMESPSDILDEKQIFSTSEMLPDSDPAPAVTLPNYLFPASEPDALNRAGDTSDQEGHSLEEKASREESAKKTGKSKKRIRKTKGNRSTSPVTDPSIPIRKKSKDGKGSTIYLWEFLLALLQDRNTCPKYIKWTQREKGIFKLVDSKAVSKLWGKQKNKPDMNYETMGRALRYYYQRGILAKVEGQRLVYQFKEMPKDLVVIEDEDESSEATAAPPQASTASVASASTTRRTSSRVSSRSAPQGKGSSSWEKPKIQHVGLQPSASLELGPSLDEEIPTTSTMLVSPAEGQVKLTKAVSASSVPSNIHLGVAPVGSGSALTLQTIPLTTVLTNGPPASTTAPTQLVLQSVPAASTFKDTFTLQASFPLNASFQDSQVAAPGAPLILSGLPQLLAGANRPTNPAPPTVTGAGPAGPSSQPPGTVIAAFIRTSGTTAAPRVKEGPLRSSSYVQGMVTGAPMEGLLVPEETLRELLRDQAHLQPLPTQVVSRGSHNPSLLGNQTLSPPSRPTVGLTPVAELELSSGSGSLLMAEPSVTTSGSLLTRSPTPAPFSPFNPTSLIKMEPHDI
Summary of the method: as §1

ELK4 = target: T3, ELK4 (Homo sapiens, UniProt P28324-2 1-405); conditions: protein: recombinant; tags: N-terminal GST; dsDNA, one strand shown
T3 sequence: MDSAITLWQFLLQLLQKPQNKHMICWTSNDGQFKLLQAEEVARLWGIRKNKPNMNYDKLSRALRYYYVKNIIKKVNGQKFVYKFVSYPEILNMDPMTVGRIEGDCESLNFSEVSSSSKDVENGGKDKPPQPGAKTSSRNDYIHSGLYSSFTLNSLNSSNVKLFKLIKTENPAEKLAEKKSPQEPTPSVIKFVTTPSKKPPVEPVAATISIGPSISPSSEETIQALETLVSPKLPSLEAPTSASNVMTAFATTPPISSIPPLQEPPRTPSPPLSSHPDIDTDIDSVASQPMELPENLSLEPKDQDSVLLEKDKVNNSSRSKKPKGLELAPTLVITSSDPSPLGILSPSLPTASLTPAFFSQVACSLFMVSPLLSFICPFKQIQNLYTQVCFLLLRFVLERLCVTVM
Summary of the method: as §1

ETV2 = target: T4, ETV2 (Homo sapiens, UniProt O00321 1-342); conditions: protein: recombinant; tags: N-terminal GST; dsDNA, one strand shown
T4 sequence: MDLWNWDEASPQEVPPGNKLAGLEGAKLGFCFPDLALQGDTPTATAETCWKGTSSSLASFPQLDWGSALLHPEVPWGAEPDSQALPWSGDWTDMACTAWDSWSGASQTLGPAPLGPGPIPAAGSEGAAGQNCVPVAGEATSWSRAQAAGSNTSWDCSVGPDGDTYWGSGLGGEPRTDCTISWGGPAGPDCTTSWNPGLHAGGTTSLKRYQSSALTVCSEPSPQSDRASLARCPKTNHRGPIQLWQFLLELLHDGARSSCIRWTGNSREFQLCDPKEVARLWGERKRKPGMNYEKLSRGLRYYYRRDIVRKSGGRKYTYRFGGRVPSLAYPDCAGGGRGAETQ
Summary of the method: as §1

ELF3 = target: T5, ELF3 (Homo sapiens, UniProt P78545 1-371); conditions: protein: recombinant; tags: N-terminal GST; dsDNA, one strand shown
T5 sequence: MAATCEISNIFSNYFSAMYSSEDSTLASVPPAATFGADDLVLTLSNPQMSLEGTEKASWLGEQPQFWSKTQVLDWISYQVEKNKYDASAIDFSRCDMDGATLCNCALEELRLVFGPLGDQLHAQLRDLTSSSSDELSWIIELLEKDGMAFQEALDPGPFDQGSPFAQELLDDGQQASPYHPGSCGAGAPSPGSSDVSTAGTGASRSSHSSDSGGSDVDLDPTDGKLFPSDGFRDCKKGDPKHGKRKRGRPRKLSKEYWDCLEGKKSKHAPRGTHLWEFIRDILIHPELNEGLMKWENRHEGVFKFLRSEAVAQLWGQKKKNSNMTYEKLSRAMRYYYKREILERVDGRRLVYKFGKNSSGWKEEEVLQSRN
Summary of the method: as §1

CRX = CRX (Homo sapiens, UniProt O43186 1-299); conditions: protein: recombinant; tags: N-terminal GST; dsDNA, one strand shown
Sequence of CRX (O43186 whole entry): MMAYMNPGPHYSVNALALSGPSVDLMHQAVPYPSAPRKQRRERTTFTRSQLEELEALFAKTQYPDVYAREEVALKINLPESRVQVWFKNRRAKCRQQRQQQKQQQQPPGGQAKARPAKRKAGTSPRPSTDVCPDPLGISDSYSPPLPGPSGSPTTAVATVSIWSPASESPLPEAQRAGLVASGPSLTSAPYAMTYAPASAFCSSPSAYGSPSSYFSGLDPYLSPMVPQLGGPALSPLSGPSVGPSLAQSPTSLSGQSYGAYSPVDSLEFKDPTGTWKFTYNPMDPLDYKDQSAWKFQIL
Summary of the method: as §1

ETV1 = ETV1 (Homo sapiens, UniProt P50549 1-477); conditions: protein: recombinant; tags: N-terminal GST; dsDNA, one strand shown
Sequence of ETV1 (P50549 whole entry): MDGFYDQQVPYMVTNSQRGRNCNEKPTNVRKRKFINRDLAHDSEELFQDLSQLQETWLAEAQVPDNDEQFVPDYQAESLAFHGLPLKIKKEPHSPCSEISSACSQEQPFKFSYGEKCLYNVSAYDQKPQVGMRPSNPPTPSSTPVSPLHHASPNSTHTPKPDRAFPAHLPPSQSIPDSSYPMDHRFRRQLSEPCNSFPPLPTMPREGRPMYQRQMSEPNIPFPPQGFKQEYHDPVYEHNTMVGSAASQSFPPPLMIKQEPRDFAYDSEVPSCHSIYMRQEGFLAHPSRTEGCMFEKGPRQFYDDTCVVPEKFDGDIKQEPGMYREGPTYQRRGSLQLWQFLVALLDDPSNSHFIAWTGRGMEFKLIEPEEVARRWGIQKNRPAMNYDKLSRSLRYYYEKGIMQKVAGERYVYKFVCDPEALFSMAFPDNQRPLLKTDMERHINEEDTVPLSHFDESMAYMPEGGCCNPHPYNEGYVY
Summary of the method: as §1

ERF = target: T6, ERF (Homo sapiens, UniProt P50548 1-548); conditions: protein: recombinant; tags: N-terminal GST; dsDNA, one strand shown
T6 sequence: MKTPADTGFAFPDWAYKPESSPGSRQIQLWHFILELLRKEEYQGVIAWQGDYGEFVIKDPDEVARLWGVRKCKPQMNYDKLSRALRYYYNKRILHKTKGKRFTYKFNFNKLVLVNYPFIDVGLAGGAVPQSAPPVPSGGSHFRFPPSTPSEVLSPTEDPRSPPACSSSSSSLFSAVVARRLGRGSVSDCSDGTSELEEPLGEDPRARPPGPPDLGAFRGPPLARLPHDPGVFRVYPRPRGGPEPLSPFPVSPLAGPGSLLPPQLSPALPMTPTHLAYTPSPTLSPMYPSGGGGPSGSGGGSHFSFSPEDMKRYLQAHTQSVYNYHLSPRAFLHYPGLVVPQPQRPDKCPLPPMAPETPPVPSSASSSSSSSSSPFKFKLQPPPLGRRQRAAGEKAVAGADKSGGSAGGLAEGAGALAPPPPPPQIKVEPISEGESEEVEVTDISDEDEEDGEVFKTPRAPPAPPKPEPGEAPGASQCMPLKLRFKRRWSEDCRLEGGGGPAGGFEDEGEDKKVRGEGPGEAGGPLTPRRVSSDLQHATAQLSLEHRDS
Summary of the method: as §1

ETV3L = target: T7, ETV3L (Homo sapiens, UniProt Q6ZN32 1-361); conditions: protein: recombinant; tags: N-terminal GST; dsDNA, one strand shown
T7 sequence: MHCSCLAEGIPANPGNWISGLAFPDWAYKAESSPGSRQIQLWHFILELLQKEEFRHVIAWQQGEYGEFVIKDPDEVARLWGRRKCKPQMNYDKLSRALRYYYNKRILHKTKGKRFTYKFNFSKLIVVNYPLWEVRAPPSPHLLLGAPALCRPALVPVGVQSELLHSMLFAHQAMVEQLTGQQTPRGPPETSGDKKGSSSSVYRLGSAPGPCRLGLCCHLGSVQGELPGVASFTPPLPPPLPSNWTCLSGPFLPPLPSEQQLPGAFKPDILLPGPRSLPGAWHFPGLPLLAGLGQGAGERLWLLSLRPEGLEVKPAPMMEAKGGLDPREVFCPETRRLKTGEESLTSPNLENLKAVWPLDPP
Summary of the method: as §1

ETS2 = target: T8, ETS2 (Homo sapiens, UniProt P15036 1-469); conditions: protein: recombinant; tags: N-terminal GST; dsDNA, one strand shown
T8 sequence: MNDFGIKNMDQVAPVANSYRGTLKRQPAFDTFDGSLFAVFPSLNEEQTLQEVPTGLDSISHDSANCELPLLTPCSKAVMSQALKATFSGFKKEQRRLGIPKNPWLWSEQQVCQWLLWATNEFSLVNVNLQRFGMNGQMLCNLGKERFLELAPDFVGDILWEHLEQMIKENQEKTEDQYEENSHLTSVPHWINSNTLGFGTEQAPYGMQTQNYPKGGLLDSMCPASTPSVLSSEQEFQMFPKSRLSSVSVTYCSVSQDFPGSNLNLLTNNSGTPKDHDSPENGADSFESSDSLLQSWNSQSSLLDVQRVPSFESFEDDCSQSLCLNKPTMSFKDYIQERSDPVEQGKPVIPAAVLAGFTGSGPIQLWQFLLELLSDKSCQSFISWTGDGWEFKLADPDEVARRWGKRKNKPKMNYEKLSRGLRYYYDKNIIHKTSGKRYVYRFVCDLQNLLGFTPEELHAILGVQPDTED
Summary of the method: as §1

SPDEF = target: T9, SPDEF (Homo sapiens, UniProt O95238 1-335); conditions: protein: recombinant; tags: N-terminal GST; dsDNA, one strand shown
T9 sequence: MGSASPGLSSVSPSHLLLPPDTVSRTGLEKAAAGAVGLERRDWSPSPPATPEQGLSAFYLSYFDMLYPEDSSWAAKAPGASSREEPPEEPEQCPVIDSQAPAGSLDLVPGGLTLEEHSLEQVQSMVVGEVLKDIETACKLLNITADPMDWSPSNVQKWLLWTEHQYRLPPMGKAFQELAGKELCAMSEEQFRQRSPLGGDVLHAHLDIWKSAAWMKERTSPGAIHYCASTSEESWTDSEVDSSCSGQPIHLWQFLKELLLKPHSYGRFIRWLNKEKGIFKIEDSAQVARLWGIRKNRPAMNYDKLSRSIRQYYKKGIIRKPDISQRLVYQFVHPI
Summary of the method: as §1

ETV7 = target: T10, ETV7 (Homo sapiens, UniProt Q9Y603 1-341); conditions: protein: recombinant; tags: N-terminal GST; dsDNA, one strand shown
T10 sequence: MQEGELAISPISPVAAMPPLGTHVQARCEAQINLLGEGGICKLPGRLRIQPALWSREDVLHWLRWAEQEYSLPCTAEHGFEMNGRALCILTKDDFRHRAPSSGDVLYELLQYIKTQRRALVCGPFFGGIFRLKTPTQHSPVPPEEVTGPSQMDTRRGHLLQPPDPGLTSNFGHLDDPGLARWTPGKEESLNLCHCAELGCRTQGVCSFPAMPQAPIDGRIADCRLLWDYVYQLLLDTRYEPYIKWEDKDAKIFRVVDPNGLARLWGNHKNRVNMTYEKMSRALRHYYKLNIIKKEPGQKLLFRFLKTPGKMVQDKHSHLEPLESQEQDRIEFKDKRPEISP
Summary of the method: as §1

ELF5 = target: T11, ELF5 (Homo sapiens, UniProt Q9UKW6-2 1-255); conditions: protein: recombinant; tags: N-terminal GST; dsDNA, one strand shown
T11 sequence: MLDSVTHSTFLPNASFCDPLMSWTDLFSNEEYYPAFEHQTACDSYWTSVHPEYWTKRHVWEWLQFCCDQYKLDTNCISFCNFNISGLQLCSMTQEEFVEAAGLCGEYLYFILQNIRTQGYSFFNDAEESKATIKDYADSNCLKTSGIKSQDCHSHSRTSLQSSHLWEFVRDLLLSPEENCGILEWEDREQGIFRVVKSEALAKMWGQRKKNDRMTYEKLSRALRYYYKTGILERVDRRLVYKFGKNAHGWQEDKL
Summary of the method: as §1

ETV3 = target: T12, ETV3 (Homo sapiens, UniProt P41162-2 1-143); conditions: protein: recombinant; tags: N-terminal GST; dsDNA, one strand shown
T12 sequence: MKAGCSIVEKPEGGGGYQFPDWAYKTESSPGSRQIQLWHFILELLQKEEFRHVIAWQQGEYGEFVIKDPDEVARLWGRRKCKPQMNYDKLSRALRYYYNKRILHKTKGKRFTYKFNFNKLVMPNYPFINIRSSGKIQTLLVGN
Summary of the method: as §1

ETV6 = ETV6 (Homo sapiens, UniProt P41212 1-452); conditions: protein: recombinant; tags: N-terminal GST; dsDNA, one strand shown
Sequence of ETV6 (P41212 whole entry): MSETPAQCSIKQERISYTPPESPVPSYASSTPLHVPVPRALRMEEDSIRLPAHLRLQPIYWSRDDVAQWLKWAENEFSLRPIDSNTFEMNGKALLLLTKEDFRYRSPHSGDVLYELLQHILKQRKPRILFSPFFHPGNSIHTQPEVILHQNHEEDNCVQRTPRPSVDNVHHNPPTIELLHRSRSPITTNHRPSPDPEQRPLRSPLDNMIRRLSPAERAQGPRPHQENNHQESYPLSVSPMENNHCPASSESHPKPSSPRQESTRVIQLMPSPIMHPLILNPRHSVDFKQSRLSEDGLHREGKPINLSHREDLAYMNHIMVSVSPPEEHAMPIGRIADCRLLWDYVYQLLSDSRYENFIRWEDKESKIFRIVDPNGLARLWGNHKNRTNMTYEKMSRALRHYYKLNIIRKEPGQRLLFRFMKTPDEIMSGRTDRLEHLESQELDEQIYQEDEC
Summary of the method: as §1

Sequence	binding signal (FEV)	binding signal (ETV5)	binding signal (HSF1)	binding signal (SPIC)	binding signal (ELF4)	binding signal (ELK4)	binding signal (ETV2)	binding signal (ELF3)	binding signal (CRX)	binding signal (ETV1)	binding signal (ERF)	binding signal (ETV3L)	binding signal (ETS2)	binding signal (SPDEF)	binding signal (ETV7)	binding signal (ELF5)	binding signal (ETV3)	binding signal (ETV6)
TACCTG	1.11 fold enrichment (6-mer frequency, TF over GST control)	1.19 fold enrichment (6-mer frequency, TF over GST control)	1.04 fold enrichment (6-mer frequency, TF over GST control)	1.04 fold enrichment (6-mer frequency, TF over GST control)	1.14 fold enrichment (6-mer frequency, TF over GST control)	1.07 fold enrichment (6-mer frequency, TF over GST control)	1.14 fold enrichment (6-mer frequency, TF over GST control)	1.15 fold enrichment (6-mer frequency, TF over GST control)	1.11 fold enrichment (6-mer frequency, TF over GST control)	1.27 fold enrichment (6-mer frequency, TF over GST control)	1.22 fold enrichment (6-mer frequency, TF over GST control)	1.09 fold enrichment (6-mer frequency, TF over GST control)	1.15 fold enrichment (6-mer frequency, TF over GST control)	1.11 fold enrichment (6-mer frequency, TF over GST control)	1.24 fold enrichment (6-mer frequency, TF over GST control)	1.21 fold enrichment (6-mer frequency, TF over GST control)	1.19 fold enrichment (6-mer frequency, TF over GST control)	1.2 fold enrichment (6-mer frequency, TF over GST control)
TTGATT	1.18 fold enrichment (6-mer frequency, TF over GST control)	1.14 fold enrichment (6-mer frequency, TF over GST control)	1.32 fold enrichment (6-mer frequency, TF over GST control)	1.35 fold enrichment (6-mer frequency, TF over GST control)	1.25 fold enrichment (6-mer frequency, TF over GST control)	1.29 fold enrichment (6-mer frequency, TF over GST control)	1.32 fold enrichment (6-mer frequency, TF over GST control)	1.25 fold enrichment (6-mer frequency, TF over GST control)	1.48 fold enrichment (6-mer frequency, TF over GST control)	1.27 fold enrichment (6-mer frequency, TF over GST control)	1.31 fold enrichment (6-mer frequency, TF over GST control)	1.25 fold enrichment (6-mer frequency, TF over GST control)	1.22 fold enrichment (6-mer frequency, TF over GST control)	1.15 fold enrichment (6-mer frequency, TF over GST control)	1.28 fold enrichment (6-mer frequency, TF over GST control)	1.16 fold enrichment (6-mer frequency, TF over GST control)	1.3 fold enrichment (6-mer frequency, TF over GST control)	1.18 fold enrichment (6-mer frequency, TF over GST control)
